Active and inactive are the calls of the source.

One assay relates to XIP peptide (Xip251-270) binding. In words: small-molecule binders of XIP peptide, primary screen, biochemical, small-molecule microarray, fluorescence 635/667 nm, 0.1 µg/mL protein (AID 1182). As to conditions: fluorescent protein binding, 635 nm, higher = more signal, called active from +8 up or from −8 down.
In the case of `CC1(C)O[C@H]2O[C@H]([C@H](O)CON=C3[C@H]4CCn5c(=O)n(-c6ccccc6)c(=O)n5[C@H]4[C@H](O)[C@@H]4O[C@H]34)[C@H](O)[C@H]2O1`, the composite z-score was 0.469 (inactive).

On to `COC(=O)CC=C[C@@H](C)[C@@H](C=NOC(C)CN1CCCCc2nc(C)c(C)cc21)OC` (stereo not given in full), for which the composite z-score is 0.771 (inactive).

Consider `COC(=O)CC=C[C@@H](C)[C@@H](C=NOC(C)CN1CCCCc2nc(C)c(C)cc21)NS(=O)(=O)c1ccc(C)cc1` (stereo not given in full), for which the composite z-score was -0.598 (inactive).

For `CCN1C(=O)[C@H]2[C@H]3[C@H](O)[C@H](O)CC(=NNC(=O)OCc4ccccc4)[C@@H]3CC[C@H]2C1=O`, the composite z-score was -0.425 (inactive).

Regarding `CC(C)[C@@H](OCc1ccccc1)[C@H](C)C=NO[C@H](C)c1cn([C@@H]2COC[C@H]2O)nn1`, the composite z-score was -0.0971 (inactive).

Turning to `O=C1[C@H]2[C@H]3[C@H](O)[C@H](O)CC(=NO[C@@H]4O[C@H](CO)[C@@H](O)[C@H](O)[C@H]4O)[C@H]3CC[C@H]2C(=O)N1C[C@@H]1CCCO1`, the composite z-score is -0.48 (inactive).

`CC#CCOCCC=C1c2ccccc2[C@@H](OC)[C@@H]1C`: the composite z-score was 0.772 (inactive).

Turning to `C[C@@H]1CC[C@H]2C(=O)O[C@@H](COc3ccc(C(C)(C)C)cc3)CN2[C@H]1c1ccc(Br)cc1`, the composite z-score was -0.382 (inactive).

Consider `COc1ccc(COC(=O)NN=C2C[C@@H](O)[C@@H](O)[C@@H]3[C@@H]4C(=O)N(Cc5ccccc5)C(=O)[C@@H]4CC[C@@H]23)cc1`, for which the composite z-score was -0.662 (inactive).

In a further assay the test system is XIP peptide (Xip251-270). Kind of assay: small-molecule binders of XIP peptide, primary screen, biochemical, small-molecule microarray, fluorescence 635/667 nm, 0.5 µg/mL protein (AID 1183). As to conditions: small-molecule microarray binding, fluorescence 635 nm; higher = more signal.
On to `CC(C)=NOC(C)CN1CCCCc2nc(C)c(C)cc21` (stereo not given), for which the composite z-score is 0.208.

With `CCN1C(C)=C(C(=O)OC)[C@@H](c2ccccc2)N2C(=O)[C@](O)(C(=O)OC)CC(C(C)=O)=C12`, the composite z-score was -0.218.

On to `COC(=O)[C@H](C)NC(=O)CCC1CC(OC(=O)NCc2ccc3c(c2)OCO3)CC2(CCCC(COC(=O)NCCC(C)C)O2)O1` (stereo not given in full), for which the composite z-score is 0.106.

For `CCN(CC)CC(O)CN1CCCCc2nc(C)c(C)cc21` (stereo not given), the composite z-score was -0.136.

Regarding `CC(C)(C)N1C(=O)[C@H]2[C@H]3[C@H](O)[C@H](O)CC(=NNC(=O)OCc4ccccc4)[C@@H]3CC[C@H]2C1=O`, the composite z-score stood at 0.195.

Regarding `CCN1C(=O)[C@H]2[C@H]3[C@H](O)[C@H](O)CC(=NOC[C@@H](O)[C@H]4O[C@@H]5OC(C)(C)O[C@@H]5[C@H]4O)[C@@H]3CC[C@H]2C1=O`, the composite z-score came out at 0.33.

Consider `CO[C@@H]1COC(=O)CC=C[C@H](C)[C@H](OC)COC(=O)[C@@H]2CCCN2C(=O)CC=C[C@H]1C`, for which the composite z-score is 0.607.

With `CC(CCN1CCc2nc(-c3ccccc3)c(-c3ccccc3)cc2C1)=NO[C@H](C)c1cn([C@H](CO)Cc2ccccc2)nn1`, the composite z-score was 0.529.

As to `CCOC(=O)[C@H](CC(C)C)NC(=O)CCC1CC(OC(=O)NCCc2ccc(F)cc2)CC2(CCCC(COC(=O)NCc3cccc(C(F)(F)F)c3)O2)O1` (stereo not given in full), the composite z-score was 0.575.

For the molecule `COc1ccc(COC(=O)NN=C2C[C@@H](O)[C@@H](O)[C@@H]3[C@@H]4C(=O)N(Cc5ccc6c(c5)OCO6)C(=O)[C@@H]4CC[C@H]23)cc1`, the composite z-score was 0.174.

For the molecule `COC(=O)[C@@H]1CC[C@H](C)[C@@H](c2ccc(C)cc2)N1C(=O)c1ccc(C=NOC[C@H]2O[C@H](c3ccccc3)C=C[C@@H]2Oc2ccc(OC)cc2)cc1`, the composite z-score is 0.313.

Consider `CC(=O)OC[C@H]1O[C@H](CCON=C(C)C)C=C[C@@H]1OC(C)=O`, for which the composite z-score was found to be 0.0795.

`CO[C@@H]1COC(=O)[C@H](CCSC)NC(=O)CC=C[C@@H](C)COC(=O)[C@@H]2CCCN2C(=O)CC=C[C@H]1C`: the composite z-score came out at 0.352.

In the case of `CCOC(=O)[C@H](CC(C)C)NC(=O)CCC1CC(OC(=O)NCc2ccc3c(c2)OCO3)CC2(CCCC(COC(=O)NCc3ccccc3)O2)O1` (stereo not given in full), the composite z-score turned out to be 0.118.

For `CC(CCC(=O)OC[C@H]1O[C@H](C#Cc2ccccc2)C=C[C@@H]1Oc1ccc(C)cc1)=NOC[C@@H](C)[C@H](OCc1ccccc1)C(C)C`, the composite z-score was -0.693.

With `COc1ccc(-c2cnnc(CCCn3ccnc3-c3ccccc3)n2)cc1`, the composite z-score was found to be 0.492.

In the case of `COc1ccc(COC(=O)NN=C2C[C@@H](O)[C@@H](O)[C@@H]3[C@@H]4C(=O)N(C5CCCCC5)C(=O)[C@@H]4CC[C@@H]23)cc1`, the composite z-score was found to be 0.0499.

Turning to `CCN1C(=O)[C@H]2[C@H]3[C@H](O)[C@H](O)CC(=NO[C@H](C)c4cn([C@H](CO)Cc5ccccc5)nn4)[C@@H]3CC[C@H]2C1=O`, the composite z-score was found to be 0.722.

As to `CO[C@@H]1COC(=O)[C@H](COCc2ccccc2)NC(=O)CC=C[C@@H](C)[C@H](OC)COC(=O)[C@@H](C)NC(=O)CC=C[C@H]1C`, the composite z-score stood at 0.261.

For the molecule `O=C1[C@H]2CCn3c(=O)n(Cc4cc5c(cc4Cl)OCO5)c(=O)n3[C@H]2[C@H](O)[C@@H]2O[C@H]12`, the composite z-score turned out to be 0.639.

Consider `COC(=O)CC=C[C@@H](C)[C@@H](C=NOC(C)CN1CCCc2nc(C)c(C)cc21)NS(=O)(=O)c1ccc(C)cc1` (stereo not given in full), for which the composite z-score was determined as 0.624.

For the molecule `COC(=O)CC=C[C@@H](C)[C@@H](C=NOC[C@@H](O)COCc1ccco1)NS(=O)(=O)c1ccc(C)cc1`, the composite z-score came to 0.239.

Consider `C[C@@H]1CC[C@H]2C(=O)O[C@@H](CN=[N+]=[N-])CN2[C@H]1c1ccc(Br)cc1`, for which the composite z-score amounted to 0.688.

In the case of `COC(OC)[C@@H](C)[C@H](OC)[C@@H](C)[C@H](OC)c1ccccc1`, the composite z-score is -0.0245.

With `CCOC(=O)[C@H](CC(C)C)NC(=O)CCC1CC(OC(=O)NCc2ccc3c(c2)OCO3)CC2(CCCC(COC(=O)NCCc3ccccc3OC)O2)O1` (stereo not given in full), the composite z-score came out at 0.622.

Regarding `CO[C@@H]1COC(=O)[C@@H]2CCCN2C(=O)[C@@H](C)COC(=O)CCC[C@H]1C`, the composite z-score stood at 0.143.

For `CC(C)=NO[C@@H](C)c1cn([C@H](CO)Cc2ccccc2)nn1`, the composite z-score was found to be 0.241.

Consider `CC1(C)O[C@H]2O[C@H]([C@H](O)CON=C3[C@H]4CCn5c(=O)n(-c6ccccc6)c(=O)n5[C@H]4[C@H](O)[C@@H]4O[C@H]34)[C@H](O)[C@H]2O1`, for which the composite z-score was -0.0051.

Regarding `COC(=O)CC=C[C@@H](C)[C@@H](C=NOC(C)CN1CCCCc2nc(C)c(C)cc21)OC` (stereo not given in full), the composite z-score worked out at 0.444.

`COC(=O)CC=C[C@@H](C)[C@@H](C=NOC(C)CN1CCCCc2nc(C)c(C)cc21)NS(=O)(=O)c1ccc(C)cc1` (stereo not given in full): the composite z-score is -0.0903.

Regarding `CCN1C(=O)[C@H]2[C@H]3[C@H](O)[C@H](O)CC(=NNC(=O)OCc4ccccc4)[C@@H]3CC[C@H]2C1=O`, the composite z-score was -0.0369.

In the case of `CC(C)[C@@H](OCc1ccccc1)[C@H](C)C=NO[C@H](C)c1cn([C@@H]2COC[C@H]2O)nn1`, the composite z-score came to 0.0742.

For `O=C1[C@H]2[C@H]3[C@H](O)[C@H](O)CC(=NO[C@@H]4O[C@H](CO)[C@@H](O)[C@H](O)[C@H]4O)[C@H]3CC[C@H]2C(=O)N1C[C@@H]1CCCO1`, the composite z-score was 0.184.

Turning to `CC#CCOCCC=C1c2ccccc2[C@@H](OC)[C@@H]1C`, the composite z-score amounted to 0.0938.

In the case of `C[C@@H]1CC[C@H]2C(=O)O[C@@H](COc3ccc(C(C)(C)C)cc3)CN2[C@H]1c1ccc(Br)cc1`, the composite z-score is 0.619.

`COc1ccc(COC(=O)NN=C2C[C@@H](O)[C@@H](O)[C@@H]3[C@@H]4C(=O)N(Cc5ccccc5)C(=O)[C@@H]4CC[C@@H]23)cc1`: the composite z-score is 0.0404.

Source of the values: PubChem BioAssay.
